# Most compounds without a hit are left out; they make up all but 2.8% or so of the library.
# WRN helicase inh: blocks human WRN helicase; Potency, µM (top dose mostly 114 µM), most hits filed as inhibitors; hit rate 0.46% among 360,000; Q14191; WRN helicase unwinding, fluorescent forked duplex, kinetic; further: nearly all actives have a fitted effect of over 55% in size
#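 Enzyme (20 nM final) and test compound sit together 15 min at room temperature before substrate addition. Substrate is a single-forked duplex oligonucleotide (100 nM) labelled with fluorophore and quencher, with 2 mM ATP; helicase unwinding raises red fluorescence, read kinetically.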
# Pol iota inh: DNA polymerase iota (human) inhibition; Q9UNA4; Pol iota fluorescent replication assay, 10 min; Potency, µM (doses to about 115 µM), actives largely listed as inhibitors; hit rate 1% among 390,000; AID 588590
#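 Pol iota at 10 nM preincubated 15 min with compounds at room temperature; reaction started with fluorescent substrate, 50 nM final. Fluorescence read kinetically at 0 and 10 min; buffer-only wells as negative control.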
# Pol eta inh-1: blocks human DNA polymerase eta activity. recombinant Pol eta, fluorescent DNA replication assay. Potency, µM (series often up to 114 µM), actives largely listed as inhibitors. hit rate 1.2% among 390,000. Q9Y253
#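 Fluorescent replication assay: 50 nM final substrate added after a 15 min room-temperature compound preincubation with 10 nM enzyme. Signal taken at 0 min and again at 10 min.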
# POLB inh: DNA polymerase beta (human) inhibition. hit rate 1.3% among 340,000. Potency, µM (doses to about 114 µM), most hits filed as inhibitors. Pol beta primer extension/strand displacement, fluorescence kinetic. P06746
#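 Pol beta (10 nM) was preincubated with compound for 15 min at room temperature. The reaction was then started with 50 nM substrate and read immediately and after a further 10 min at room temperature.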
# PI5P4K alpha inh: inhibitors of human PI5P4K alpha; max response, %; hit rate 1.2% among 330,000; PI5P4Kalpha enzyme, ADP-Glo luminescence, 60 min; stronger effect = lower value; AID 652105; active means max response of -50% or lower; inconclusive means between -30% and -50%; inactive means -30% or higher; further: value at the top dose of about 77 µM
# Target sequence (P48426 whole entry, looked up): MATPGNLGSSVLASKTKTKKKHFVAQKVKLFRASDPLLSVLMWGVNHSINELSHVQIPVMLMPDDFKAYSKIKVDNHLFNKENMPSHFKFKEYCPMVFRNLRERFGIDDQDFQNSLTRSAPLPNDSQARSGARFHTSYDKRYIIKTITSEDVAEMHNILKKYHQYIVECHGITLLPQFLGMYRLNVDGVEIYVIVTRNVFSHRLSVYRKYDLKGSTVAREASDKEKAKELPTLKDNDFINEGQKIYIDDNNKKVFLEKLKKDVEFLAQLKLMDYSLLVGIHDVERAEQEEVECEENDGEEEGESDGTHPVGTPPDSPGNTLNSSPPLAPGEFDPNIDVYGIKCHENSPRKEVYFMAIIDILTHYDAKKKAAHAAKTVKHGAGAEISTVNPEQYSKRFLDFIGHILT
#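 Single end-point luminescence (ADP-Glo) quantified ADP from PI5P4Kalpha turnover; ATP 5 microM final, 1 h at RT, 0.1% CHAPS and 0.28 mM EGTA in HEPES pH 7.4.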
# Pol kappa inh-1: blocks human DNA polymerase kappa activity; Q9UBT6; purified Pol kappa, fluorescent DNA synthesis assay, 10 min; Potency, µM (highest dose often 107 µM), usual class: inhibitors; hit rate 0.53% among 400,000
#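 First, compounds were pin-transferred onto 10 nM Pol kappa. After 15 min at room temperature, substrate was added to 50 nM final. Fluorescence was then measured kinetically at 0 and 10 min.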
# GALK confirm: galactokinase (human) inhibition, confirmation | Potency, µM (series often up to 115 µM), actives largely listed as inhibitors | purified GALK, Kinase-Glo ATP depletion luminescence | AID 2015 | hit rate 70% among 150 | shares compounds with Pol eta inh-1
# GALK redox cs: generates H2O2 by redox cycling, flagging GALK artifacts. shares compounds with Pol eta inh-1. Phenol red-HRP H2O2 redox cycling, absorbance 600 nm. Potency, µM (titrated, usually from 115 µM), most hits filed as inhibitors. hit rate 40% among 150. AID 2035
# HEK293 tox: reduces HEK-293 cell viability in GALK counter-screen. shares compounds with Pol eta inh-1. HEK-293 viability, ATP luminescence (CellTiter-Glo), 24/48 h. Potency, µM (doses to about 46.1 µM), most hits filed as inhibitors. hit rate 10% among 170
# Pol kappa inh-2: Pol kappa (human) inhibition, cherry-pick confirmation; shares compounds with Pol eta inh-1; purified Pol-kappa, fluorescent strand-displacement substrate; Potency, µM, usual class: inhibitors; hit rate 76% among 920; AID 720501
# Pol eta inh-2: confirmation of human DNA polymerase eta inhibitors | shares compounds with Pol eta inh-1 | Pol eta primer extension, TAMRA/BHQ fluorescence, 10 min | Potency, µM, hits mostly inhibitors | hit rate 64% among 2,600 | AID 720502
# Numbers stand for hits; – = inactive; ? = inconclusive; · = no result given; ! = not active in a repeat; [ ] = dose if it differs, or a comment. Unless noted, the call rests on the fitted dose curve; in most records, active means well fitted curve in the direction sought with a large enough effect; inconclusive means small, poorly fitted or top-dose-only effect, or another doubt; inactive means no such curve, though single readings can be large; an effect the other way counts as inactive or inconclusive.
SMILES,WRN helicase inh,Pol iota inh,Pol eta inh-1,POLB inh,PI5P4K alpha inh,Pol kappa inh-1,Pol eta inh-2,others
Cc1cc(S(=O)(=O)C(CNC(=O)COc2ccccc2)c2cccs2)ccc1F (stereo unspecified),·,–,–,–,·,–,·,
Cc1cc(=O)[nH]c(NN=Cc2c(Cl)cccc2Cl)n1,–,–,–,·,–,–,·,
COc1cc(C2CC(=O)Oc3c2c(=O)n(C)c2ccccc32)ccc1O (stereo unspecified),–[11.6 µM],?,35µM,?,?,?,?,Pol kappa inh-2=47
O=C1c2ccccc2C(=O)N1/N=C/c1ccc(O)c(O)c1,–[11.6 µM],?,?,?,–,?,60,
Cc1ccccc1NCC(=O)N=Nc1c(O)[nH]c2ccc([N+](=O)[O-])cc12,–,–,–,–,–,–,·,
O=C(COc1ccc(F)cc1)Nc1nc(-c2cccnc2)cs1,–,·,35µM,·,?,·,?,
COc1ccccc1-c1ccc(/C=C2\C=CC(=O)O2)o1,?,20µM,25µM,–,–,35µM,54,
Cc1ccc(C)c(OCC(=O)Nc2ccc(S(=O)(=O)Nc3onc(C)c3C)cc2)c1C,·,–,–,–,·,–,·,
O=C(O)c1cc(-c2ccc(/C=N/NC(=S)Nc3ccccc3)o2)ccc1Cl,?,35µM,20µM,28µM,-72,79µM,?,Pol kappa inh-2=75
O=C(Nc1nnc(S(=O)(=O)N2CCCc3ccccc32)s1)c1ccccc1Br,·,–,79.4µM,–,·,–,?,Pol kappa inh-2=?
Oc1ccc(NCc2ccc(OCc3ccccc3)cc2)cc1,–[11.6 µM],10µM,79µM!,–,–,?,?,
CCOc1ccc(CNC(=O)c2cnc3sc(N4CCCCCC4)nn3c2=O)cc1OC,·,–,–,–,·,–,·,
COc1ccc(OCCn2nnc3sc4c(c3c2=O)CCCC4)cc1,·,71µM,·,11µM,·,?,?,Pol kappa inh-2=?
COc1ccc(N2CCN(C(=O)c3cn(C4CCCCC4)c(=O)c4c3c3ccccc3n4C)CC2)cc1,·,–,–,–,·,–,·,
Cc1ccc(OCC(=O)N(Cc2ccc(Cl)cc2)Cc2ccco2)cc1C,·,–,·,–,·,–,·,
O=C(O)c1ccc2nc(-c3cc4cc(F)ccc4oc3=O)[nH]c2c1,·,?,35.5µM,35.5µM,·,–,60.1,
Fc1ccc(CNc2nc(-c3ccccc3)cc(C(F)(F)F)n2)cc1,·,?,–,–,·,–,·,
CC(CCC(C)[n+]1cccc(Br)c1)[n+]1cccc(Br)c1 (stereo unspecified),·,?,·,·,·,–,·,
Cc1cccc(OC(C)C(=O)Nc2ccc(N3CCCCC3)cc2)c1 (stereo unspecified),–,–,–,·,–,–,·,
COc1ccc(C2=Nn3c(nnc3-c3ccccc3OC)SC2)cc1OC1CCOC1 (stereo unspecified),·,–,–,·,·,44.7µM,·,Pol kappa inh-2=4.23
O=C1NC(=S)N/C1=C/c1cc2c(cc1[N+](=O)[O-])OCO2,–,–,?,–,–,?,84.9,
O=C(Nc1ccc(S(=O)(=O)O)cc1)c1ccc2c(c1)S(=O)(=O)c1ccccc1C2=O,–,–,28µM,·,–,–,67,
COc1ccc(CCC(=O)N2c3ccccc3N=C(c3ccc4c(c3)OCO4)C2C(=O)NCc2ccccc2)cc1 (stereo unspecified),–,·,·,·,–,·,·,
CCS(=O)(=O)N1CCN(C(=O)c2ccc3nc(C)c(N(C)C(=O)CCc4ccccc4)n3c2)CC1,–,·,·,·,–,·,·,
CC(C)(C)NC(=O)C(c1cc2ccccc2o1)n1c(=O)c(-c2ccccc2)nc2ccccc21 (stereo unspecified),–,·,·,·,–,·,·,
SMILES,WRN helicase inh,Pol iota inh,Pol eta inh-1,POLB inh,PI5P4K alpha inh,Pol kappa inh-1,Pol eta inh-2,others
Cc1cc(=O)c(C(=O)N[C@@H](C(=O)N[C@@H]2C(=O)N3C(C(=O)O)=C(CSc4nnnn4C)CS[C@H]23)c2ccc(O)cc2)c[nH]1,·,·,·,·,·,–[19.4 µM],·,
COc1ccc(Cl)cc1NC(=O)c1c(NCc2ccc(C)o2)sc2c1CCCCC2,·,?,?,–,·,–,?,Pol kappa inh-2=?
COc1ccc(CCNc2ncnc3c2cnn3-c2cc(Cl)ccc2C)cc1,·,–,–,–,·,–,·,
COC(=O)[C@@]12C[C@@H](CC(=O)N3CCOCC3)C(=O)N(Cc3ccc4c(c3)OCO4)C1=CCC(C)(C)C2,–,·,·,·,–,·,·,
CCOC(=O)C1CCN(c2nc(N)c3c(N)nc(SCC(=O)O)cc3c2C#N)CC1,45µM,25µM,7.1µM,28µM,-88,35µM,·,GALK confirm=67µM;GALK redox cs=19µM;HEK293 tox=–
COc1cc(C(CC(=O)Nc2ccccn2)N2Cc3ccccc3C2=O)cc(OC)c1OC (stereo unspecified),–,–,–,–,–,–,·,
CCN(C(=O)COC(=O)CCCOc1ccccc1)c1c(N)n(Cc2ccccc2)c(=O)[nH]c1=O,–,–,–,·,–,–,·,
O=C(NNC(=O)C1CC1)c1cc2cc3ccccc3nc2s1,–,–,–,?,–,–,·,
COc1cc(C(=O)OCC(=O)N2CC(C)OC(C)C2)cc(OC)c1OC (stereo unspecified),–,–,–,–,–,–,·,
O=c1cc(-c2ccccc2)oc2ccccc12,–,–,–,·,–,–,·,
COc1ccc(C2CC(=O)c3c(O)cc(O)cc3O2)cc1O (stereo unspecified),–,–,–,·,–,–,·,
C/C(N)=C(/C#N)C(=O)CN1C(=O)NC(Cc2c[nH]c3ccccc23)C1=O (stereo unspecified),–,?,32µM,28µM,-66,?,?,
COc1cc(/C=C/C(=O)c2ccc(NS(=O)(=O)c3ccc(C)cc3)cc2)cc(OC)c1O,?,?,10µM,–,?,–,?,
O=C(NC1CCCC1)C1C(c2ccc(C(F)(F)F)cc2)=Nc2ccccc2N1C(=O)c1cccc2ccccc12 (stereo unspecified),–,·,·,·,–,·,·,
O=C(CSc1nnc(Nc2ccccc2F)s1)NC(=O)CN1CCCC1=O,–,?,22µM,·,?,?,?,Pol kappa inh-2=67

# Screens: PubChem, National Center for Advancing Translational Sciences (NCATS)
